Assay results published in PubChem BioAssay.
Calls of active or inactive are those of the source. Unless noted, the rule behind the calls is not given here.

Tests used:
[1] = HepG2 liver cancer cell viability effects, profiling panel, resazurin fluorescence, 24 h, PK04 Diversity Set (AID 1172); conditions: higher = more signal
[2] = basal S. cerevisiae growth modulation, no modifier, primary screen, OD600, strain BY4716, 24 h, basal condition (AID 1173); conditions: OD600, 24 h, higher = more signal, called active from +8 up or from −8 down
[3] = MM1S myeloma cell viability, profiling panel, resazurin fluorescence, basal, 24 h, PK04 Diversity Set (AID 1174); conditions: higher = more signal, called active from +8 up or from −8 down;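 note: MM1S multiple myeloma cell line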
[4] = target: Dihydroorotate dehydrogenase (quinone), mitochondrial (Plasmodium falciparum (isolate 3D7)) (UniProt Q08210); assay: PfDHODH enzyme inhibitors, primary screen, biochemical, C-terminal His tag, absorbance 600 nm (AID 1175); conditions: DCIP absorbance 600 nm, higher = more signal, called active from +8 up or from −8 down;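 note: recombinant parasite enzyme with a five histidine tag at its C terminus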
[5] = P. aeruginosa biofilm formation inhibitors, primary screen, strain PAO1, LB-PBS medium, absorbance 600 nm (AID 1176); conditions: P. aeruginosa PAO1 growth/biofilm, A600, 12 h; higher = more signal
[6] = S. cerevisiae RM11-1a growth modifiers, primary screen, strain RM11-1a, OD600, basal, 24 h (AID 1177); conditions: OD600, 24 h, higher = more signal, called active from +8 up or from −8 down;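 note: cultures grown under basal conditions with no added stressor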
[7] = E. coli acrAB mutant growth effects, primary screen, E. coli filamentation inducers, strain DRC39, OD650, 24 h (AID 1178); conditions: higher = more signal, called active from +8 up or from −8 down;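 note: growth measured as culture turbidity by optical density at 650 nm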
[8] = E. coli acrAB mutant growth effects, primary screen, E. coli filamentation inducers, strain DRC39, OD650, 48 h (AID 1179);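 note: screen aims at cell division blockers that make cells filament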; conditions: E. coli DRC39 delta-acrAB growth, higher = more signal, called active from +8 up or from −8 down
[9] = RPMI8226 myeloma cell viability, profiling panel, resazurin fluorescence, basal, 24 h, PK04 Diversity Set (AID 1180); conditions: higher = more signal;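 note: RPMI8826 multiple myeloma cell line at 5000 cells per well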
[10] = target: E3 ubiquitin-protein ligase XIAP (Homo sapiens) (UniProt P98170); assay: XIAP binders, primary screen, biophysical, small-molecule microarray, fluorescence 635 nm (AID 1181); conditions: small-molecule microarray binding, higher = more signal;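 note: score merges 667 nm emission and signal to noise over triplicate slides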
[11] = test system: XIP peptide (Xip251-270) binding; assay: small-molecule binders of XIP peptide, primary screen, biochemical, small-molecule microarray, fluorescence 635/667 nm, 0.1 µg/mL protein (AID 1182); conditions: fluorescent protein binding, 635 nm, higher = more signal, called active from +8 up or from −8 down
XIP peptide (Xip251-270) = assay: small-molecule binders of XIP peptide, primary screen, biochemical, small-molecule microarray, fluorescence 635/667 nm, 0.5 µg/mL protein (AID 1183); conditions: small-molecule microarray binding, fluorescence 635 nm; higher = more signal
[12] = Plasmodium falciparum growth inhibition, primary screen, strain 3D7, DAPI fluorescence, 100 nL (AID 1184);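 note: parasites grown inside human red blood cells in medium with human serum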; conditions: P. falciparum 3D7 growth, 3 d, higher = more signal
[13] = target: Homeobox protein Hox-A13 (Mus musculus) (UniProt Q62424); assay: inhibitors of HoxA13-DNA binding, primary screen, biochemical, fluorescence polarization, labeled oligonucleotide (AID 1185); conditions: 15 min, higher = more signal, called active from +8 up or from −8 down
[14] = inhibitors of hydroxyurea-induced Chk1 phosphorylation, primary screen, imaging, HeLa, phospho-Chk1 antibody, percent positive cells (AID 1186); conditions: hydroxyurea-induced phospho-Chk1 immunofluorescence imaging, higher = more signal
[15] = inhibitors of hydroxyurea-induced Chk1 phosphorylation, primary screen, imaging, HeLa, phospho-Chk1 nuclear intensity (AID 1187); conditions: hydroxyurea-induced phospho-Chk1 immunofluorescence imaging, higher = more signal

Sequence of E3 ubiquitin-protein ligase XIAP (Homo sapiens) (P98170 whole entry, looked up): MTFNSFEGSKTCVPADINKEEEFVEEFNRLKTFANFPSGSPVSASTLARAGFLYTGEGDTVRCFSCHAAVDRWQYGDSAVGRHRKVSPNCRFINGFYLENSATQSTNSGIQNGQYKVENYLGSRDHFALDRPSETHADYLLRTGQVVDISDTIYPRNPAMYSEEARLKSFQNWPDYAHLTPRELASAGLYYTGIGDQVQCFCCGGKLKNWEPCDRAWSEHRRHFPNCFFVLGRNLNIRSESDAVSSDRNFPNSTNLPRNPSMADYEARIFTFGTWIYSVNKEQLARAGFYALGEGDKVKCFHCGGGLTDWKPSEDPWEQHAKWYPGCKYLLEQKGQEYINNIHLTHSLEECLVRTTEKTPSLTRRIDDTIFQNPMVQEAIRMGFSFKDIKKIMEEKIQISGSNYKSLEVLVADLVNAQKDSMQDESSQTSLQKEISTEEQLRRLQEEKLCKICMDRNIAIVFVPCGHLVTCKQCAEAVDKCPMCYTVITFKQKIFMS
Sequence of Homeobox protein Hox-A13 (Mus musculus) (Q62424 whole entry, looked up): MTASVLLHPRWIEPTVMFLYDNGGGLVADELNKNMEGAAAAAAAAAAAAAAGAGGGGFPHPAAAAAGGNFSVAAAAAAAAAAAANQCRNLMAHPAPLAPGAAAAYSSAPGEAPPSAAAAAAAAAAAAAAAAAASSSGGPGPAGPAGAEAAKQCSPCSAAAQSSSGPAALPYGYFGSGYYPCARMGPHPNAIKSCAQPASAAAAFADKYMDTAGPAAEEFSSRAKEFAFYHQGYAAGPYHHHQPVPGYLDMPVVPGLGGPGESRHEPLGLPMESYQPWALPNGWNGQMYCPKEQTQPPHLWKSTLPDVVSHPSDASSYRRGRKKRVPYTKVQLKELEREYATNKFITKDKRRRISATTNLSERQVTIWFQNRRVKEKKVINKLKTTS
Sequence of Dihydroorotate dehydrogenase (quinone), mitochondrial (Plasmodium falciparum (isolate 3D7)) (Q08210 whole entry, looked up): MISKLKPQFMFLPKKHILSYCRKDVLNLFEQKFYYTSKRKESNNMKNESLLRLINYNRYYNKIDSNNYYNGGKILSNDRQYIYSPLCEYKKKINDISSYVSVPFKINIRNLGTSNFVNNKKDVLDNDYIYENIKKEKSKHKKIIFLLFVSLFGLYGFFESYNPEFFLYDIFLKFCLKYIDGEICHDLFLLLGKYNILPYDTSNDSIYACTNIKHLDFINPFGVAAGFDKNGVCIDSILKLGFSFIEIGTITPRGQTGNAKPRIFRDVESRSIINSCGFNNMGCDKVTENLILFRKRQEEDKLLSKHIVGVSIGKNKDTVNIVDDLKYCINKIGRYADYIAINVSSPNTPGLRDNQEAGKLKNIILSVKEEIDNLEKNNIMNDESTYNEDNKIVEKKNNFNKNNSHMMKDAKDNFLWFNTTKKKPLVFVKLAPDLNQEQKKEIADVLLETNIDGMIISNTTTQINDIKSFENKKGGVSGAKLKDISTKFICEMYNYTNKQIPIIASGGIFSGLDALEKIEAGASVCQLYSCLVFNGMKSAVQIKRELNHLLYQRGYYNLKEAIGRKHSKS

SMILES | z-score [1] | z-score [2] | z-score [3] | composite z-score [4] | z-score [5] | z-score [6] | z-score [7] | z-score [8] | z-score [9] | composite z-score [10] | composite z-score [11] | composite z-score (XIP peptide (Xip251-270)) | z-score [12] | z-score [13] | z-score [14] | z-score [15]
COc1ccc([Si](C)(C)[C@H]2[C@H](CCO)O[C@@]3(C(=O)N(C)c4c(Br)cc(C)cc43)[C@@H]2C)cc1 | -6.47 | 0.0436 (inactive) | -9.16 (active) | 1.13 (inactive) | 0.814 (inactive) | 3.93 (inactive) | -0.185 (inactive) | -1.4 (inactive) | -6.31 | 0.184 | 0.307 (inactive) | 0.837 | -2.71 | -5.78 (inactive) | -1.08 (inactive) | -1.73 (inactive)
Cc1ccc(C(C)CC(O)C2C=CC3C(=O)N(C)C(=O)C3N2NC(=O)OC(C)(C)C)o1 (centres undefined) | -0.427 | -0.626 (inactive) | -0.076 (inactive) | -0.166 (inactive) | 0.434 (inactive) | 0.66 (inactive) | -0.107 (inactive) | -0.354 (inactive) | 0.0437 | 0.12 | 3.24 (inactive) | 0.709 | 0.556 | -3.33 (inactive) | -0.158 (inactive) | -0.168 (inactive)
COC(=O)C(CC#Cc1ccc2c(c1)[C@]1(C(=O)N2)[C@H](c2ccc(O)cc2)N2[C@H](c3ccccc3)[C@H](c3ccccc3)OC(=O)[C@H]2[C@@H]1C(=O)Nc1nc2ccccc2s1)C(=O)OC | 0.0384 | -1.11 (inactive) | 1.05 (inactive) | -5.21 (inactive) | 1.27 (inactive) | -1.44 (inactive) | 0.666 (inactive) | 1.04 (inactive) | 0.12 | -0.313 | 1.09 (inactive) | 0.833 | -0.591 | -0.645 (inactive) | -0.0827 (inactive) | -0.46 (inactive)
CCCCC(=C=CC[C@@H](O)c1ccccc1OCCO)CCO | -0.202 | -2.07 (inactive) | 0.684 (inactive) | -0.782 (inactive) | 0.118 (inactive) | 0.853 (inactive) | 0.132 (inactive) | -0.0575 (inactive) | -0.552 | -0.24 | -0.247 (inactive) | 0.357 | -1.6 | -3.19 (inactive) | 0.525 (inactive) | 0.585 (inactive)
C=CC[C@]12N=C(c3ccc(OCCCO)cc3)O[C@H]1c1ccccc1N(Cc1ccccc1)C2=O | -0.882 | 0.143 (inactive) | -3.28 (inactive) | 0.648 (inactive) | 0.603 (inactive) | 0.492 (inactive) | -0.0819 (inactive) | 0.328 (inactive) | -2.3 | -0.122 | 0.0479 (inactive) | 0.586 | -2.17 | 0.196 (inactive) | -0.241 (inactive) | -0.197 (inactive)
CC(C)(C)OC(=O)CC[C@]12N=C(c3ccc(OCCCO)cc3)O[C@H]1c1ccccc1N(CCS(=O)(=O)c1ccccc1)C2=O | 0.0763 | 0.688 (inactive) | -3.32 (inactive) | 0.017 (inactive) | 2.21 (inactive) | 1.84 (inactive) | 0.908 (inactive) | 0.0504 (inactive) | -1.19 | 0.0761 | 1.11 (inactive) | 0.781 | -1.96 | -2.7 (inactive) | -0.266 (inactive) | -0.249 (inactive)
CC(C)C[C@H]1NC(=O)[C@@]23C(=O)N[C@@H](Cc4ccccc4)C2[C@H](C)[C@@]2(C)O[C@H]2C3/C=C/C/C=C\CNC(=O)[C@H](Cc2ccccc2)NC1=O (some centres undefined) | 0.183 | 0.0247 (inactive) | 0.333 (inactive) | -0.259 (inactive) | 0.0117 (inactive) | 1.66 (inactive) | 0.805 (inactive) | 0.199 (inactive) | 0.628 | 0.0842 | 0.303 (inactive) | 0.725 | -1.45 | -7.51 (inactive) | -0.0464 (inactive) | 0.426 (inactive)
C=CCOC(=O)[C@@H]1[C@H]2C(=O)O[C@H](c3ccccc3)[C@H](c3ccccc3)N2[C@H](c2ccc(OCCOC(=O)[C@@H]3C[C@@H]4C(=O)N5CCC[C@H]5C(=O)N4[C@@H]3c3ccc(O)cc3)cc2)[C@@]12C(=O)Nc1ccc(I)cc12 | 0.339 | 0.155 (inactive) | -0.446 (inactive) | -0.326 (inactive) | 2.65 (inactive) | -0.468 (inactive) | 0.65 (inactive) | 1.72 (inactive) | 1.28 | -0.059 | 0.393 (inactive) | 0.533 | -1.85 | 1.38 (inactive) | -0.946 (inactive) | -0.3 (inactive)
C=CC[C@@]1(C(=O)NCc2ccccc2)N=C(c2ccc(OCCCO)cc2)O[C@@H]1c1ccccc1N=[N+]=[N-] | -0.453 | 0.669 (inactive) | -2.2 (inactive) | 1.92 (inactive) | 1.16 (inactive) | 2.07 (inactive) | 0.335 (inactive) | -0.899 (inactive) | -0.829 | 0.0736 | 0.0885 (inactive) | 0.764 | -1.92 | -1.72 (inactive) | -0.334 (inactive) | -0.183 (inactive)
